Common to all, as to assay: DAPPL (digital affinity profiling via proximity ligation, sequencing); 10 mM Tris-HCl pH 7.5, 50 mM NaCl, 1 mM DTT, 4% glycerol, room temperature, 30 min; GST-TFs on glutathione beads, 16-mer random dsDNA library, 0.1% formaldehyde crosslink after washing; high values mean tight binding
Assay [1] deals with T1, FEV (Homo sapiens, UniProt Q99581 1-238).
T1 sequence: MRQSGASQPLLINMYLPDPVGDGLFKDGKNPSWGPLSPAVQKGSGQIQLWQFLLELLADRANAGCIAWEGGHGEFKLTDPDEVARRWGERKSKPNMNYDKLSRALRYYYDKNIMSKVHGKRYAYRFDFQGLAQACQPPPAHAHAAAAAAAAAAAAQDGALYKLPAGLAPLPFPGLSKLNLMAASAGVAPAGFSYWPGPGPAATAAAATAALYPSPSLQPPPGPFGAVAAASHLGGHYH
The settings on record: protein: recombinant; tags: N-terminal GST; dsDNA, one strand shown. In short, it runs like this:
(§1)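 Sequencing on an Illumina NextSeq500 followed washing, crosslinking with 0.1% formaldehyde, proximity ligation (BsaI/T4 ligase, 1 h, 37 °C) and PCR amplification of pools that had been incubated for 30 min at room temperature with 200 nmole of a random double-stranded 16-mer DNA library in Tris/NaCl/DTT/glycerol buffer. Each pool held DNA-barcoded human transcription factors, expressed in yeast as GST fusions and captured on glutathione beads, plus a tag-only sample. Binding signal is a hexamer's read frequency for a factor divided by its frequency in the tag-only sample.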

The target of assay [2] is ETV5 (Homo sapiens, UniProt P41161 1-510). The settings on record: protein: recombinant; tags: N-terminal GST; dsDNA, one strand shown. In short, it runs like this:
as §1

Assay [3] addresses HSF1 (Homo sapiens, UniProt Q00613 1-529). The settings on record: protein: recombinant; tags: N-terminal GST; chain copies: 3; dsDNA, one strand shown. In short, it runs like this:
as §1

Assay [4] deals with T2, SPIC (Homo sapiens, UniProt Q8N5J4 1-248).
T2 sequence: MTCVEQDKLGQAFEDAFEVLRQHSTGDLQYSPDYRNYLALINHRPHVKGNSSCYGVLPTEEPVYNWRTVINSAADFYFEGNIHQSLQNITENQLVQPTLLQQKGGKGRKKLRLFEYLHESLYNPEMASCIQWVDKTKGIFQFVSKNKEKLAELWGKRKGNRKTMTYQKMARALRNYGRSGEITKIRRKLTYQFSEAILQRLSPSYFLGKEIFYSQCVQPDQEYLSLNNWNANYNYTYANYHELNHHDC
The note with it: protein: recombinant; tags: N-terminal GST; dsDNA, one strand shown. Put shortly: as §1

Assay [5] has as its target ELF4 (Homo sapiens, UniProt Q99607 1-663). The note with it: protein: recombinant; tags: N-terminal GST; dsDNA, one strand shown. Put shortly:
as §1

Assay [6] concerns the target T3, ELK4 (Homo sapiens, UniProt P28324-2 1-405).
T3 sequence: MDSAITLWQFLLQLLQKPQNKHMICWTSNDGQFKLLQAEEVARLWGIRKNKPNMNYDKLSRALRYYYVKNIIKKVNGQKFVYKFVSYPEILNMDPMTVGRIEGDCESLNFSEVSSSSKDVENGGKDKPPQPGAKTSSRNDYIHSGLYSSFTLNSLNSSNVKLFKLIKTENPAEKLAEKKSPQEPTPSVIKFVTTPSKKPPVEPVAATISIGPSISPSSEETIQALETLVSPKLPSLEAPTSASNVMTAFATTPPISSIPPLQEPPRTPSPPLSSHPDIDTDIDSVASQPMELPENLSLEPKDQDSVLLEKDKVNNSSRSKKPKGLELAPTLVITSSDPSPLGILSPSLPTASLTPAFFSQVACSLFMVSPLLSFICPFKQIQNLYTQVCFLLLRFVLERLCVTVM
The settings on record: protein: recombinant; tags: N-terminal GST; dsDNA, one strand shown. Put shortly: as §1

The target of assay [7] is T4, ETV2 (Homo sapiens, UniProt O00321 1-342).
T4 sequence: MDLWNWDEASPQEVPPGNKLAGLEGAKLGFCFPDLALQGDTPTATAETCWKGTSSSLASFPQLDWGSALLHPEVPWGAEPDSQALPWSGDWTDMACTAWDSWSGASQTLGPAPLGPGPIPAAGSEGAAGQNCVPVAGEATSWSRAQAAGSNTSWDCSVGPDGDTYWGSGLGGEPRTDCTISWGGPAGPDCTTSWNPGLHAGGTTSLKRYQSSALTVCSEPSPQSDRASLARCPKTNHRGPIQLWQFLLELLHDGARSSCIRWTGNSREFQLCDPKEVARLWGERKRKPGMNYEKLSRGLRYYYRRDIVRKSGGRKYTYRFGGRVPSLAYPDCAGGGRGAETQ
The note with it: protein: recombinant; tags: N-terminal GST; dsDNA, one strand shown. Put shortly: as §1

For assay [8], the target named is T5, ELF3 (Homo sapiens, UniProt P78545 1-371).
T5 sequence: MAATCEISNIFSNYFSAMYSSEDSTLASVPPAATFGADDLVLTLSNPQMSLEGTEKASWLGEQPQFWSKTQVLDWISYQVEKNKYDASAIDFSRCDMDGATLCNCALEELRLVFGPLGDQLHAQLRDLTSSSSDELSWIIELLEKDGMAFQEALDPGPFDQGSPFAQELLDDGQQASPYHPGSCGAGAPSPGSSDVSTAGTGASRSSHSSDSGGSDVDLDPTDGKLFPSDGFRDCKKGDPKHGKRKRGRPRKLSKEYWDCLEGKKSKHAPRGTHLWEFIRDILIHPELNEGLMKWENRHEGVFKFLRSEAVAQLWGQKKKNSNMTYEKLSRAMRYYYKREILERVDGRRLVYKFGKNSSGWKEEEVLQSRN
The settings on record: protein: recombinant; tags: N-terminal GST; dsDNA, one strand shown. In short, it runs like this:
as §1

Assay [9] has as its target CRX (Homo sapiens, UniProt O43186 1-299). The note with it: protein: recombinant; tags: N-terminal GST; dsDNA, one strand shown. In short, it runs like this:
as §1

For assay [10], the target named is ETV1 (Homo sapiens, UniProt P50549 1-477). The note with it: protein: recombinant; tags: N-terminal GST; dsDNA, one strand shown. In short, it runs like this: as §1
Sequence of ETV1 (P50549 whole entry): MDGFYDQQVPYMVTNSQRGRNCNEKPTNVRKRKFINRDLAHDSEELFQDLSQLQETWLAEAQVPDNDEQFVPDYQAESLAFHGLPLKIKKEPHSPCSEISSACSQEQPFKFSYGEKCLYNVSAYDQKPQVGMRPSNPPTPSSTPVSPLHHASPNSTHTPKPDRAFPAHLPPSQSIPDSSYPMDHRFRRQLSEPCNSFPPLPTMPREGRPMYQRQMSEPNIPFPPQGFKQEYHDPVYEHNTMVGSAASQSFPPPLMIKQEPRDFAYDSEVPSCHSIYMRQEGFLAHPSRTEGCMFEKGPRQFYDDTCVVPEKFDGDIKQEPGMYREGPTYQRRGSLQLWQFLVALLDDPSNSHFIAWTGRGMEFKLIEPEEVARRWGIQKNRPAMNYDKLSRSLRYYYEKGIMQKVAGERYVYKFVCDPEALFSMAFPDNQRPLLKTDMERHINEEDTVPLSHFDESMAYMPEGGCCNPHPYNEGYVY
For assay [11], the target named is T6, ERF (Homo sapiens, UniProt P50548 1-548).
T6 sequence: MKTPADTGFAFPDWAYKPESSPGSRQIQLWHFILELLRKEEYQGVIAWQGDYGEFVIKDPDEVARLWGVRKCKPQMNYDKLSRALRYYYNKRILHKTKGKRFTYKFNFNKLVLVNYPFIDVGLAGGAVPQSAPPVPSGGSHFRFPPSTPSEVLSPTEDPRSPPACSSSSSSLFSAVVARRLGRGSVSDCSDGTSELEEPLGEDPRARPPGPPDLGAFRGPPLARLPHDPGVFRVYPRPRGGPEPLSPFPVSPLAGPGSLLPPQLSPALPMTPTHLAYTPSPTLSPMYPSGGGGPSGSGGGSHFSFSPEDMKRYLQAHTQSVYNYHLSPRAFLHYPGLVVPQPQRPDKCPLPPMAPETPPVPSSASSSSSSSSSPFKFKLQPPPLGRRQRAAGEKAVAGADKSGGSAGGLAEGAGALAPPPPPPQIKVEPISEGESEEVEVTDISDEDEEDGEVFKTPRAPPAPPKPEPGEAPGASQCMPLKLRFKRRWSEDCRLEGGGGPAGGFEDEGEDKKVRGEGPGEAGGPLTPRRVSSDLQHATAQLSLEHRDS
The settings on record: protein: recombinant; tags: N-terminal GST; dsDNA, one strand shown. Put shortly:
as §1

The target of assay [12] is T7, ETV3L (Homo sapiens, UniProt Q6ZN32 1-361).
T7 sequence: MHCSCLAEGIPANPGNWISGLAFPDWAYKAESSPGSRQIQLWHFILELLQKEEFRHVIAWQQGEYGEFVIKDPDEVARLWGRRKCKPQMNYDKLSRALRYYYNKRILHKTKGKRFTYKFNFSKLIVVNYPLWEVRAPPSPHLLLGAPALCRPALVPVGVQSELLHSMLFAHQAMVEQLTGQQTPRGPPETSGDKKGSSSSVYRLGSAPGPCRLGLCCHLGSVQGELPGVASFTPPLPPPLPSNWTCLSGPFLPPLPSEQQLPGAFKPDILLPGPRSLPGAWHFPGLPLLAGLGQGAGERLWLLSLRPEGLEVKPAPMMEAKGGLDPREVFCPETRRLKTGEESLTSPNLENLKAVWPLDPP
The settings on record: protein: recombinant; tags: N-terminal GST; dsDNA, one strand shown. Put shortly:
as §1

In assay [13] the target is T8, ETS2 (Homo sapiens, UniProt P15036 1-469).
T8 sequence: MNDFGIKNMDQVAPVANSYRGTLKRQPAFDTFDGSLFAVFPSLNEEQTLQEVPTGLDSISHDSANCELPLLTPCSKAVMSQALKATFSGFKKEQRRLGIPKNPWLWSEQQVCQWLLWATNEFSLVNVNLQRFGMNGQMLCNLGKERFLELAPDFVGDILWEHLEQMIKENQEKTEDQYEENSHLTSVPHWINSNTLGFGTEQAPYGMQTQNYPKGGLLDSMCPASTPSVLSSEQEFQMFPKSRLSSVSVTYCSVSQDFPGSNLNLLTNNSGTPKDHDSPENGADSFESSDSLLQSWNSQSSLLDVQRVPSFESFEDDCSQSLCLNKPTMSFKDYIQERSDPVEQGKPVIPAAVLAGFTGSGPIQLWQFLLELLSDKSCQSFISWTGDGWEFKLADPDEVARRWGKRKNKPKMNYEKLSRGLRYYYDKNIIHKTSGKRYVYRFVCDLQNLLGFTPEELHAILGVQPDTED
The settings on record: protein: recombinant; tags: N-terminal GST; dsDNA, one strand shown. Put shortly: as §1

For assay [14], the target named is T9, SPDEF (Homo sapiens, UniProt O95238 1-335).
T9 sequence: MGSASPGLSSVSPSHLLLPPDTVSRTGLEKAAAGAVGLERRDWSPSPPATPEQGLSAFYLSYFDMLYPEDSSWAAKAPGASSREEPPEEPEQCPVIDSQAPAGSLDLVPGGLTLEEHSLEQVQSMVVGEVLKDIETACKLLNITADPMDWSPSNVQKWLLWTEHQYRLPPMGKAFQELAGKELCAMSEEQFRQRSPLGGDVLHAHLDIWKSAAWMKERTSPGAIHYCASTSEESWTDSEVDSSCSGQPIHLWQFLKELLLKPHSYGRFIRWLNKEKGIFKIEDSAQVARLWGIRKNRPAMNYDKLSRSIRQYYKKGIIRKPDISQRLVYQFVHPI
The settings on record: protein: recombinant; tags: N-terminal GST; dsDNA, one strand shown. Put shortly:
as §1

In assay [15] the target is T10, ETV7 (Homo sapiens, UniProt Q9Y603 1-341).
T10 sequence: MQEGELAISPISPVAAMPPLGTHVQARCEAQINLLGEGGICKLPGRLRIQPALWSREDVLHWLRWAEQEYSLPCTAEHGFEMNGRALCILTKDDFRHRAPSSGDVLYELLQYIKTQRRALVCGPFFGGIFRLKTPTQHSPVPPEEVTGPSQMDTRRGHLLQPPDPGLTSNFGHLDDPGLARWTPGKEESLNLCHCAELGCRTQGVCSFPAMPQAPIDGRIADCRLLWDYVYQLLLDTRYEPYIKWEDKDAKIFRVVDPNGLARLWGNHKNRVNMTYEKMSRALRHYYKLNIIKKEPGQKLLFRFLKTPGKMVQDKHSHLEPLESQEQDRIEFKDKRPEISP
The settings on record: protein: recombinant; tags: N-terminal GST; dsDNA, one strand shown. Put shortly: as §1

In assay [16] the target is T11, ELF5 (Homo sapiens, UniProt Q9UKW6-2 1-255).
T11 sequence: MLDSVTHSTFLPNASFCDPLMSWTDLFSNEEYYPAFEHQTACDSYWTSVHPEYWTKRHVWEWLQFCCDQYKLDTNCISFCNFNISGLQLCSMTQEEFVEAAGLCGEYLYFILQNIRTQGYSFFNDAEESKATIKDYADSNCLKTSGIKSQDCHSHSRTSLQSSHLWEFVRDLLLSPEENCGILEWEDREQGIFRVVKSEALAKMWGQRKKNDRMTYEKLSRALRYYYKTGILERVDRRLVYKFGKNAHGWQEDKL
The settings on record: protein: recombinant; tags: N-terminal GST; dsDNA, one strand shown. In short, it runs like this: as §1

In assay [17] the target is T12, ETV3 (Homo sapiens, UniProt P41162-2 1-143).
T12 sequence: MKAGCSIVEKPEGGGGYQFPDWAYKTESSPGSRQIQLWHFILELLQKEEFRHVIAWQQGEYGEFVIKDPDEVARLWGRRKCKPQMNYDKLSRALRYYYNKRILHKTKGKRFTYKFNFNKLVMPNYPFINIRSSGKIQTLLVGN
The settings on record: protein: recombinant; tags: N-terminal GST; dsDNA, one strand shown. Put shortly:
as §1

Assay [18] deals with ETV6 (Homo sapiens, UniProt P41212 1-452). The settings on record: protein: recombinant; tags: N-terminal GST; dsDNA, one strand shown. In short, it runs like this: as §1
Sequence of ETV6 (P41212 whole entry): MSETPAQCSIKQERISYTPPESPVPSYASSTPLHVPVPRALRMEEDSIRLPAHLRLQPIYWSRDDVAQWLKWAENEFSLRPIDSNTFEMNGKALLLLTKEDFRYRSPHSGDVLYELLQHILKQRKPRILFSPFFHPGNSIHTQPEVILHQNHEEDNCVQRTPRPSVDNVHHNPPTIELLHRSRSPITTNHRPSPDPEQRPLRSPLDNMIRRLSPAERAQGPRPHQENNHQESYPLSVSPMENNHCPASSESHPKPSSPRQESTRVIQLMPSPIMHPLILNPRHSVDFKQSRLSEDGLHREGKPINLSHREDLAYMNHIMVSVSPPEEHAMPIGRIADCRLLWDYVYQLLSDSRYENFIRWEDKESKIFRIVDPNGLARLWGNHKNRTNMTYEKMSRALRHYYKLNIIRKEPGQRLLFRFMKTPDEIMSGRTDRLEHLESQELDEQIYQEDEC

Sequence of HSF1 (Q00613 whole entry): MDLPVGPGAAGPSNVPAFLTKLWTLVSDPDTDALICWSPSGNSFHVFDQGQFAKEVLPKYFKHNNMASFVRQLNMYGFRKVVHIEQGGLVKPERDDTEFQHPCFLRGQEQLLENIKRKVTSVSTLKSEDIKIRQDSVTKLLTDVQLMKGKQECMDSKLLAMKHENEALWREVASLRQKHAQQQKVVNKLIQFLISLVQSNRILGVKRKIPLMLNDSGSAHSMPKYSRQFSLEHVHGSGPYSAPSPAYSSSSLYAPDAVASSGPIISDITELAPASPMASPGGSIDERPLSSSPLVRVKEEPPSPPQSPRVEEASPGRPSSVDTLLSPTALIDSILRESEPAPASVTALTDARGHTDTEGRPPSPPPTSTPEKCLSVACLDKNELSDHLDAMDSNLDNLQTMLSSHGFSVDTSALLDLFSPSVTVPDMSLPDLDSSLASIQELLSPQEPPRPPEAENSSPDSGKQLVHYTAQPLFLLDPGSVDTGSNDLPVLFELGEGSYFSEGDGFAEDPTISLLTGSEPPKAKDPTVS
Sequence of ELF4 (Q99607 whole entry): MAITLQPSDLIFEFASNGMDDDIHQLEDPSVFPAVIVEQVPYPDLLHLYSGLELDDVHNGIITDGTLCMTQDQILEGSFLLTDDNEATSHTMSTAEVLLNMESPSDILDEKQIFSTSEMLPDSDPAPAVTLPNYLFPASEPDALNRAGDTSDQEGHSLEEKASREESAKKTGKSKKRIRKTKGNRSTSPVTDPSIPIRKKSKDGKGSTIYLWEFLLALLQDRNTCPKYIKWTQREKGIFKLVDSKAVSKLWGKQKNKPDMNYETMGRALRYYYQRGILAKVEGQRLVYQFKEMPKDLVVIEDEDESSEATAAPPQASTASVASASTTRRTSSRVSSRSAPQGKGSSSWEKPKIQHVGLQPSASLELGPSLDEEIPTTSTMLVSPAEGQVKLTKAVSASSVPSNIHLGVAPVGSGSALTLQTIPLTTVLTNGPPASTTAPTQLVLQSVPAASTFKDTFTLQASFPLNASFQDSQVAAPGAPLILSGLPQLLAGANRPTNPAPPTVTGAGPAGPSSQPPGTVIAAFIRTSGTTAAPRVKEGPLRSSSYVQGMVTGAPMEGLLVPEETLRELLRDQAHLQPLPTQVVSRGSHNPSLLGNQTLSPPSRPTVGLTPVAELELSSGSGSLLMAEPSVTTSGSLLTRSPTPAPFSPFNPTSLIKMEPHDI
Sequence of ETV5 (P41161 whole entry): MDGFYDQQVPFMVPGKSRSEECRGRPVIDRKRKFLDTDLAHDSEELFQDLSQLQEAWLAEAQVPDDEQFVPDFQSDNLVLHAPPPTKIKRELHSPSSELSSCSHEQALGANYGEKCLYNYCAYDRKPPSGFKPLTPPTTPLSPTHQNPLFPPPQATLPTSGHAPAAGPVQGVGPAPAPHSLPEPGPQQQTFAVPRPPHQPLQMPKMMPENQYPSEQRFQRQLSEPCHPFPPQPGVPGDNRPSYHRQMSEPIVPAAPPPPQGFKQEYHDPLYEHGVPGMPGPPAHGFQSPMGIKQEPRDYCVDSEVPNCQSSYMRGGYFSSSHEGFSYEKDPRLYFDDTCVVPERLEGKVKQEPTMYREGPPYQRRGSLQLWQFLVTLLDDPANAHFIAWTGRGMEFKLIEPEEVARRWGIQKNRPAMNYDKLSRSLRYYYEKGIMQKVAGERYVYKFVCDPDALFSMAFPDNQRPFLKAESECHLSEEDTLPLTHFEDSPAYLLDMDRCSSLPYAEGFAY
Sequence of CRX (O43186 whole entry): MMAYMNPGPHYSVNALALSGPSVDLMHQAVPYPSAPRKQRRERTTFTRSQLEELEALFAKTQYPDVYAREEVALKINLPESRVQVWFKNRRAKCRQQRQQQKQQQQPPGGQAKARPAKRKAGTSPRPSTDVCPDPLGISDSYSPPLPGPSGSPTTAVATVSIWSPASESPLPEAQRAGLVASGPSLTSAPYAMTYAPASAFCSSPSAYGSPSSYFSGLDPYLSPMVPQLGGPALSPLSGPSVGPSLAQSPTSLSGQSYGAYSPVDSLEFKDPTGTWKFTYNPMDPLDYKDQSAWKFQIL

In the case of CGATTC, the binding signal in [1] was 1.06 fold enrichment (6-mer frequency, TF over GST control); in assay [2] it was 1.19 fold enrichment (6-mer frequency, TF over GST control); in assay [3], 1.35 fold enrichment (6-mer frequency, TF over GST control); in assay [4] it was 1.18 fold enrichment (6-mer frequency, TF over GST control); in [5] it was 1.24 fold enrichment (6-mer frequency, TF over GST control); in [6] it was 1.28 fold enrichment (6-mer frequency, TF over GST control). In addition, the binding signal is 1.06 fold enrichment (6-mer frequency, TF over GST control) in assay [7]; 1.22 fold enrichment (6-mer frequency, TF over GST control) in assay [8]; 1.09 fold enrichment (6-mer frequency, TF over GST control) in assay [9]; 1.25 fold enrichment (6-mer frequency, TF over GST control) in assay [10]; 1.09 fold enrichment (6-mer frequency, TF over GST control) in [11]; 1.18 fold enrichment (6-mer frequency, TF over GST control) in [12]. The binding signal in assay [13] is 1.24 fold enrichment (6-mer frequency, TF over GST control); in assay [14], 1.13 fold enrichment (6-mer frequency, TF over GST control); in assay [15], 1.06 fold enrichment (6-mer frequency, TF over GST control); in assay [16] it was 1.11 fold enrichment (6-mer frequency, TF over GST control); in [17], 1.23 fold enrichment (6-mer frequency, TF over GST control); in assay [18], 1.11 fold enrichment (6-mer frequency, TF over GST control).

The record behind these values is publication PMC7862700, “An all-to-all approach to the identification of sequence-specific readers for epigenetic DNA modifications on cytosine”.
